# Measured values from PubChem BioAssay AID686971 (National Center for Advancing Translational Sciences (NCATS), 2013).
# Hit rate of the full screen: of about 360,000 compounds, about 7,500 (2.1%) were called active. Roughly 8% stayed inconclusive and do not appear here. This excerpt belongs to a sample that is enriched for actives. A number with no mark means an inactive call. The call rests on the fitted dose curve; in most records, active means well fitted cell-killing curve with a large enough effect; inconclusive means small, poorly fitted or top-dose-only effect, or effect the other way, or another doubt; inactive means no such curve, though single readings can be large or run the other way.
# Assay: qHTS for induction of synthetic lethality in tumor cells producing 2HG: qHTS for the HT-1080-IDH1KD cell line;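 on activity, negative = toxicity: 0% = DMSO wells and -100% = cell-free medium wells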
# Conditions: HT-1080 IDH1 knockdown viability, ATP luminescence, 48 h; series mostly up to 46.1 µM; activity, negative = toxicity: at the top concentration
# Procedure, shortened: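 Cytotoxicity counter-line: IDH1KD HT-1080, 48 h, CellTiter-Glo. Curves classed by r2, magnitude and activity.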
# Potency means the concentration at half of the fitted maximal effect.
SMILES,"activity, negative = toxicity [%]",Potency
Cc1ccccc1S(=O)(=O)NC(=O)C1(C)CCN1C(=O)C1(c2ccc(Cl)cc2)CC1 (stereo unspecified),28,–
COC(=O)c1ccc2nc(-c3ccccc3)c(Cc3ccc(OC)cc3C)n2c1,5.54,–
Cc1csc(=O)n1CCC(=O)OCC(=O)Nc1ccc(N2CCOCC2)cc1,0.321,–
Cc1cc(C)c(-c2c(O)c3ccccc3n(C)c2=O)c(C)c1,6.69,–
COC(=O)c1ccc2nc(-c3cccc(Br)c3)c(Cc3ccc(OC)cc3C)n2c1,–,inactive
COc1ccccc1CNc1nc(Nc2ccccc2Cl)c2sccc2n1,-14.8,–
Cc1cc(=O)oc2cc(OCC3CC(c4ccccc4Cl)=NO3)ccc12 (stereo unspecified),–,0.447 µM (active)
COC(=O)C1C(=O)NCC1c1ccc(C)cc1 (stereo unspecified),15.5,–
COc1cc2ccc(C(C)=O)c(O)c2cc1OC,0.357,–
NC1=CC(=O)C(=O)c2cccnc21,–,11.6 µM (active)
Cc1cc(Nc2ccc(C)c(C)c2)n2ncnc2n1,-2.91,–
Clc1ccc(-c2cc(-c3ccccn3)on2)c(Cl)c1,-24.4,–
Cn1cccc1/C=N/NC(=O)c1ccc(OC(F)(F)C(F)F)cc1,-9.71,–
CC(C)CCNC(=O)c1[nH]c(C(F)(F)F)nc1-c1ccccc1,7.3,–
COc1ccc(S(=O)(=O)NCCCc2ccccc2)cc1,12.5,–
CCCC(O)(CCC)C(=O)NN(C(=O)CCl)c1cccc(C)c1,–,5.17 µM (active)
CCN(CC)C(=O)C1=C(C)N(Cc2ccc(F)cc2)C(=O)C(CC(=O)NCc2cccc3ccccc23)C1 (stereo unspecified),-2.6,–
CCCCCn1nnnc1-c1nc2cc3ccccc3cc2[nH]c1=O,–,7.31 µM (active)
CC(C)C[C@H]1CN([C@@H](Cc2ccccc2)CN2CCC[C@@H]2CN2C(=O)C(=O)NC[C@@H]2Cc2ccc(O)cc2)C(=O)C(=O)N1CCc1ccccc1,3.99,–
N#C/C=C(/c1ccc(F)cc1)N1CCOCC1,13,–
CCCCOC(=O)Nc1nnc(CC(=O)NCc2ccccc2)s1,–,5.17 µM (active)
CCOc1ccc(CCNC(=O)COC(=O)c2ccc(C)c(S(=O)(=O)N3CCOCC3)c2)cc1OCC,4.73,–
O=C(NCc1ccc(F)cc1F)[C@@H]1CCCN1C(=O)[C@@H]1CCCN1C(=O)c1cccc(Cl)c1,8.01,–
Cc1cccc(-c2cnc(C(O)c3ccc4ccccc4c3)[nH]2)c1 (stereo unspecified),-20.1,–

SMILES,"activity, negative = toxicity [%]",Potency
NC(CSC(c1ccccc1)(c1ccccc1)c1ccc(-c2ccccc2)cc1)C(=O)O (stereo unspecified),12.7,–
O=C(Oc1ccc(-c2nc(-c3ccccn3)no2)cc1)c1ccccc1,–,2.31 µM (active)
Cc1cc(NC(=O)/C=C/C(=O)N(c2ccccc2C)C(C(=O)NC2CCCC2)c2ccc(F)cc2)no1 (stereo unspecified),–,10 µM (active)
Cc1ccccc1C(=O)N1CCN(c2ccc(NC(=O)c3cccs3)cc2)CC1,-0.779,–
O=C(NCCC1CCCCN1S(=O)(=O)c1cccs1)C(=O)Nc1ccc(F)cc1F (stereo unspecified),–,14.6 µM (active)
CCCNC(=O)C1(C)CCN(Cc2ccc(Cl)c(Cl)c2)C1 (stereo unspecified),-3.21,–
C1=C(CCNc2ncnc3c2cnn3-c2ccccc2)CCCC1,-4.48,–
COc1ccc(Br)cc1/C=N/NC(=O)c1cccc(S(=O)(=O)N2CCOCC2)c1,-20.3,–
CC(C)NC(=O)c1ccc(Cl)cc1Cl,8.03,–
CC(=O)NC(Cc1c[nH]c2ccccc12)C(=O)O (stereo unspecified),7.98,–
COC(=O)c1ccc2nc(-c3ccc(Cl)cc3)c(Cc3cccc(F)c3)n2c1,9.38,–
CC(C)C[C@H]1CNC(=S)N1C[C@H]1CCCN1C[C@H](Cc1ccc(O)cc1)N1C[C@H](Cc2ccc(O)cc2)N(CC2CCCCC2)C1=S,–,14.6 µM (active)
COC(=O)C[C@@H]1C=C[C@@H](NC(=O)c2ccc3c(c2)OCO3)[C@@H](CO)O1,23.1,–
O=C(NCc1ccc(F)cc1)c1cc(C2CCCCN2C(=O)c2ccccn2)on1 (stereo unspecified),23.9,–
COCCNc1ncnc2c1ncn2[C@H]1CN(Cc2ccc(OC)cc2)C[C@@H](CO)O1,11.1,–
COc1ccc(CN2C(=O)C(CC(=O)NCc3cccc4ccccc34)CC(C(=O)N3CCOCC3)=C2C)cc1 (stereo unspecified),-0.0224,–
COCC(C)OC(=O)c1c(N)n(CCCN2CCOCC2)c2nc3ccccc3nc12 (stereo unspecified),-6.94,–
C/C(=N\NC(=S)NC(C)C)c1ccc(C(C)(C)C)cc1,–,16.4 µM (active)
CCc1nc2c(OCCOc3ccccc3)cccn2c1N(C)C(=O)c1cccs1,5.52,–
C[C@H]1CN([C@@H](C)CO)C(=O)c2cc(-c3ccccc3F)cnc2O[C@H]1CN(C)C(=O)C1CCOCC1,-1.01,–
Cc1nnc(NC(=O)CCCOc2ccccc2)s1,6.19,–
Cc1nc(-c2ccc(Cl)cc2)sc1C(=O)NN,–,10.3 µM (active)
Cc1ccc([C@@H]2CC(=O)[C@@H]3CN(S(=O)(=O)c4ccc(C)cc4)[C@H](c4ccccc4F)C[C@@H]3N2S(=O)(=O)c2ccc(Cl)cc2)cc1,4.32,–
Cc1nnc(NC(=O)c2ccc3nccnc3c2)s1,18.6,–

SMILES,"activity, negative = toxicity [%]",Potency
CC1(Cc2ccccc2C#N)C(=O)Nc2ccc(-c3ccc4[nH]ccc4c3)cc21 (stereo unspecified),–,1.64 µM (active)
O=C1C(Sc2cccc(F)c2)=C[C@@]2(O)CC[C@@H](O)[C@]1(Sc1cccc(F)c1)[C@H]2O,-28.1,–
O=C(c1ncn2c1c(=O)[nH]c1ccccc12)N1CCc2ccccc2C1,0.374,–
CC1CCCCN1S(=O)(=O)c1ccc(C(=O)Nc2nnc(-c3cccs3)o2)cc1 (stereo unspecified),–,8.2 µM (active)
C[C@H]1CN([C@@H](C)CO)C(=O)c2cc(C3=CCCCC3)cnc2O[C@@H]1CN(C)C(=O)Cc1ccccc1,-8.68,–
CCCC(=O)Nc1nc2ccc(NC(=O)c3c(F)c(F)c(OC)c(F)c3F)cc2s1,–,0.651 µM (active)
Cc1c(NC(=O)COC(=O)/C=C/c2cccc(F)c2)c(=O)n(-c2ccccc2)n1C,0.173,–
COc1ccc(CN2CCC(C)(Oc3cccc(F)c3)C2)c2ccccc12 (stereo unspecified),-12.9,–
O=C(Nc1nnc(-c2ccco2)o1)c1ccc(S(=O)(=O)N2CCOCC2)cc1,-19,–
O=C(Nc1ccc(OCCO)cc1)c1csc([C@H]2C[C@H](O)[C@@H](CO)O2)n1,10.3,–
CCCNC(=O)c1cc2c(c(-c3cccc(-c4ccc(C#N)cc4)c3)n1)[C@@H](CCO)N(C(=O)CC)C2,-28.2,–
O=C(COc1ccc(S(=O)(=O)Nc2cccc(C(F)(F)F)c2)cc1)N1CCOCC1,-12.4,–
CCCCNC(=O)C[C@@H]1C[C@@]2(C(=O)OC)CC(C)(C)CC=C2N(Cc2ccco2)C1=O,4.93,–
O=C(COC(=O)COc1cc(Cl)c(Cl)cc1Cl)NC1CC1,0.578,–
Cc1ccc(S(=O)(=O)N2CCC(C(=O)NCCC3=CCCCC3)CC2)cc1C,1.26,–
CC(=O)c1nn(-c2ccccc2)c(=Nc2ccccc2)cc1C,2.41,–
Cc1ccc(-c2nc3ccccn3c2Nc2ccc(F)cc2)o1,-9.63,–
Cc1cccc(N(CC(=O)N2CCCC2)S(C)(=O)=O)c1C,0.0682,–
COc1ccc(-c2nn(-c3ccccc3)cc2/C=C\C(=O)N2CCOCC2)cc1[N+](=O)[O-],2.09,–
CC1(C(=O)O)CCCN(C(=O)/C=C/c2ccccc2)C1 (stereo unspecified),16.9,–
COc1ccc(-c2nnc(SC(C)C(=O)NC3CC3)o2)cc1 (stereo unspecified),-2.36,–
CC1(C(=O)NS(=O)(=O)c2cccc(F)c2)CCN1C(=O)Cc1cc(F)ccc1F (stereo unspecified),3.61,–
CC1(C)OC(=O)C2=C(CC(c3ccccc3)OC2CCc2ccccc2)O1 (stereo unspecified),-22.6,–
Cc1ccccc1OCCOc1ccc([N+](=O)[O-])cc1/C=N/n1cnnc1,–,4.61 µM (active)

SMILES,"activity, negative = toxicity [%]",Potency
O=c1c2sccc2nc(SCc2cc(=O)n3ccccc3n2)n1-c1ccc(Br)cc1,-11.7,–
COc1ccc(CNS(=O)(=O)c2cc(-c3cc(C)no3)ccc2C(C)C)cc1,–,3.66 µM (active)
O=C(Nc1ccc(C(=O)N2CCOCC2)cc1)Nc1cccc(C(F)(F)F)c1,-0.769,–
O=S1(=O)CC(N2CCSCC2)CN1Cc1cn(Cc2cccc(Cl)c2)nn1 (stereo unspecified),1.27,–
O=C(N/N=C/c1cccc(O)c1)c1cc2c(ccc3ccccc32)o1,-9.35,–
CC(C)C1CCN(C(=O)C2CCC(=O)N(C3CCCCCC3)C2)CC1 (stereo unspecified),4.14,–
COc1ccc(/C=C/C(=O)N2CCCC2)cc1OC,-6.68,–
Cc1nc(N2CCOCC2)c2c(C)c(C(=O)Nc3ccc(C(F)(F)F)cc3)sc2n1,–,20.6 µM (active)
COc1ccc(NC(=O)C[C@H]2C(=O)N(CCc3ccccc3)C[C@@H]2C)cc1,3.77,–
COc1ccc([C@H]2C[C@@H](n3cc(COC(=O)c4ccccc4)nn3)[C@H](O)CN2C(=O)c2cccs2)cc1,-6.72,–
CCC1(CC)Cc2ccccc2-c2nc(CCl)[nH]c(=O)c21,-20.6,–
C[C@H](CO)N1C[C@H](C)[C@H](CN(C)C(=O)c2ccncc2)OCc2ccccc2-c2c(n(C)c3ccccc23)C1=O,-7.3,–
COc1ccc(NC(=O)c2cc(=O)[nH]c3ccccc23)cc1S(=O)(=O)N1CCOCC1,4.67,–
CCc1nc2c(OCCOc3ccc(F)cc3)cccn2c1N(C)C(=O)c1ccccc1F,-5.69,–
O=C(CSc1ncn[nH]1)Nc1nc2c(F)c(F)c(F)cc2s1,-0.672,–
C=C1C=C(C)n2ncc(C(=O)Nc3ccccc3O)c2N1,-3.89,–
Brc1ccc2ncnc(NCc3cccnc3)c2c1,-15.5,–
CCc1nc2ccc(C(=O)N3CCC(O)(Cc4ccccc4)CC3)cn2c1N(C)C(=O)Cc1ccccc1,18.8,–
Clc1ccc(-c2cccc3nccn23)cc1,8.87,–
CCCCc1c(-c2ccc(Br)cc2)ncn1CCc1ccccc1OC,–,7.31 µM (active)
C/C(CC1CC(C)(C)OC1=O)=N/Nc1nc(-c2ccccc2)cs1 (stereo unspecified),-19.8,–
CCOC(=O)C(=Cc1ccccc1)C(=O)c1ccccc1,–,18.4 µM (active)
CCOc1ccc(NC(=O)c2nc(SCC)ncc2Cl)cc1,-1.23,–
CCOC(=O)/C(=N\Nc1ccccc1Cl)N(C)C1CCS(=O)(=O)C1 (stereo unspecified),-25.2,–
